Screen size: about 47,000 compounds; about 3,100 (6.6%) were called active. Many of the other results were omitted from the sample, so actives are more common in it than they were. Values without a mark were called inactive. Rule as the data show it: active = inhibition above about 30%; inactive = the rest.
What follows are compounds tested against Ubiquitin carboxyl-terminal hydrolase 17-like protein 5 (Homo sapiens) (UniProt A8MUK1) (assay: blocks human USP17 ubiquitin-rhodamine cleavage (AID 1645855)). Conditions: purified USP17, Ub-rhodamine cleavage fluorescence, 3 h; at 50 µM; stronger effect = higher value.
Chain of Ubiquitin carboxyl-terminal hydrolase 17-like protein 5 (Homo sapiens) (A8MUK1 whole entry, looked up): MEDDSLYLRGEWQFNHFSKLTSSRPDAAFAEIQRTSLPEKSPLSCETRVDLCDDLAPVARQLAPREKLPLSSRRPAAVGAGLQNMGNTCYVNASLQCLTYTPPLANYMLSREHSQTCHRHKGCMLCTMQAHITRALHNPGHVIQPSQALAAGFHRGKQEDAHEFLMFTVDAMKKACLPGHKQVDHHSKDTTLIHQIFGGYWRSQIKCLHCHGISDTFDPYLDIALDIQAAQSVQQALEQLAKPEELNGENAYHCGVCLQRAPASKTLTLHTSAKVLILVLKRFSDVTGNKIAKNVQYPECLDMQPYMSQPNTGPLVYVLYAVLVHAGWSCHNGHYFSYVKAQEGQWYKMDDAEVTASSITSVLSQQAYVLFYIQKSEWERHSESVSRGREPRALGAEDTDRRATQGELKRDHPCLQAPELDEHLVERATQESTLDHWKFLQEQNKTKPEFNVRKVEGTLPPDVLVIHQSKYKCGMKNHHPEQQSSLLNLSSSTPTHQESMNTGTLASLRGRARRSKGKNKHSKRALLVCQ
Work on `COc1ccc(C(=O)Nc2cc(=O)[nH]c3nc(Cc4ccccc4)nn23)cc1` yielded an inhibition of -0.0855%.
`Cc1cc(NC2CCCCC2)n2ncc(-c3ccc(Cl)cc3)c2n1` showed an inhibition of -4.39%.
Work on `CCOC(=O)c1[nH]c2cc(OC)c(OC)cc2c1NC(=O)c1cc2cccc(OC)c2o1` yielded an inhibition of -23.6%.
With `C[C@]12C(=O)N(c3cccc(C(=O)NCCN4CCOCC4)c3)C(=O)N1CCc1c2[nH]c2ccccc12` the inhibition was -24.6%.
In the case of `O=C(Cn1cc(S(=O)(=O)Cc2ccccc2F)c2ccccc21)N1CCCCCC1`, the inhibition was -0.288%.
Compound `CC(C)c1noc(-c2ccc(OCC(=O)Nc3ccccc3Br)cc2)n1` has an inhibition of -2.89%.
`O=C(Cc1ccccc1Cl)Nc1ccc(N2CCOCC2)cc1` was tested, and the inhibition was 31.6% (active).
Work on `Cc1noc(C)c1CC(=O)Nc1cccc(-c2nc3ccccc3[nH]2)c1` yielded an inhibition of 0.008%.
Work on `N#Cc1cccc(NC(=O)C2Cc3ccccc3CN2C(=O)c2ccccc2)c1` (stereo not drawn) yielded an inhibition of -4.46%.
In the case of `N#Cc1ccc(NC(=O)COC(=O)c2ccc3ccccc3n2)cc1`, the inhibition was -197%.
With `Nc1nc(N)nc(CN2C(=O)NC(Cc3ccccc3)(c3ccccc3)C2=O)n1` (stereo not drawn) the inhibition was -1.99%.
Compound `CCCCn1c(=O)[nH]c2c(c1=O)CCC2` has an inhibition of 4.26%.
With `Cc1ccc(CN2CCC(N3CCN(C(=O)c4c(C)nn(C)c4C)CC3=O)CC2)cc1` the inhibition was 2.05%.
`COc1ccc(CNC(=O)Cn2ncc3ccc(C)cc32)cc1` showed an inhibition of 16.8%.
Work on `CN(C(=O)c1ncccn1)[C@H]1CC[C@@]2(C)C[C@H](c3ccccc3)C[C@](C)(O2)[C@@H]1O` yielded an inhibition of 3.44%.
In the case of `O=C(Nc1nc(-c2ccc3c(c2)CCN3C(=O)c2ccccc2F)cs1)c1cccnc1`, the inhibition was 77.7% (active).
With `O=C(Cc1ccc(Cl)cc1)NCC(=O)Nc1nc2ccccc2[nH]1` the inhibition was 53.7% (active).
In the case of `CSc1ccccc1NC(=O)c1ccc(N2CCCC2)nn1`, the inhibition was 56.7% (active).
Compound `O=C(c1ncccn1)N1CCCC1c1ncc(Cc2ccccc2Cl)o1` (stereo not drawn) has an inhibition of 0.408%.
`Cc1cc(N2CCCC2)ccc1CN1CCCC(c2nnc3n2CCNCC3)C1` (stereo not drawn) showed an inhibition of -63.9%.
With `O=C(CCc1csc(NC(=O)c2ccc(=O)[nH]c2)n1)NCCc1c[nH]c2ccccc12` the inhibition was 36.5% (active).
`CC(C)CCNC(=O)C1(C)Cn2c(cc3ccccc32)C(=O)N1Cc1ccccc1F` (stereo not drawn) gave an inhibition of -0.678%.
`COc1ccc(C(=O)CC(c2ccc(Cl)cc2)S(=O)(=O)c2ccccc2)cc1` (stereo not drawn) was tested, and the inhibition was 4.59%.
In the case of `O=C(CCCn1c(=O)c2ccccc2n(Cc2ccccc2F)c1=O)NC1CCCC1`, the inhibition was 21.6%.
`O=C(Nc1ccc(F)cc1F)c1cnn2c3c(cnc12)CCCCC3` gave an inhibition of -3.64%.
Work on `Cc1cccc(OCCCC(=O)Nc2sc3c(c2C(N)=O)CCCC3)c1C` yielded an inhibition of -11%.
Compound `COc1cccc(CCNC(=O)Cc2cc(-c3ccc(C)cc3)on2)c1` has an inhibition of -2.69%.
Compound `CCOC(=O)c1c(NC(=O)CNc2cc(C)ccc2C)sc(Cc2ccc3c(c2)OCO3)c1C` has an inhibition of 5.67%.
With `N#Cc1ccc(-c2csc(COc3ccccc3Cl)n2)cc1` the inhibition was 35% (active).
`Cc1ccc(NC(=O)CCn2cnc3c2c(=O)n(C)c(=O)n3C)cc1` gave an inhibition of -13%.
`Cc1nnc2c(NC(=O)Cc3cccc(C(F)(F)F)c3)cccn12` gave an inhibition of -9.8%.
`O=C(COC(=O)CCc1nc2ccccc2c(=O)[nH]1)Nc1ccc(N2CCOCC2)cc1` showed an inhibition of -1.46%.
`c1cc2c(cc1-c1nn[nH]n1)OCO2` gave an inhibition of -14.4%.
`CN1CC(c2ncn[nH]2)c2cc(C(=O)NCc3ccccc3)ccc21` (stereo not drawn) gave an inhibition of -5%.
`O=C(Nc1ccc2oc(-c3ccccc3)nc2c1)c1cccc(-n2cnnc2)n1` was tested, and the inhibition was -0.426%.
`O=C(CSc1ncc(-c2ccc(F)cc2)[nH]1)N1CCCC1` showed an inhibition of 2.63%.
In the case of `COc1ccc2ncc(S(=O)(=O)c3ccccc3)c(N3CCOCC3)c2c1`, the inhibition was -6.05%.
`CCOc1ccccc1NC(=O)Cn1c(=O)n(-c2ncccc2C(=O)OC)c(=O)c2cccnc21` was tested, and the inhibition was -0.0478%.
With `O=C(NCc1ccccc1)c1c(O)c2cnn(Cc3ccccc3)c2[nH]c1=O` the inhibition was 33.7% (active).
`COc1cc(CNc2nn[nH]n2)ccc1OCc1ccc(C)cc1` showed an inhibition of 5.1%.
For `O=C(Nc1nnc(-c2cccc([N+](=O)[O-])c2)o1)C1CCN(S(=O)(=O)c2ccc3c(c2)CCC3)CC1`, the inhibition was 73.8% (active).
In the case of `CC1CCN(S(=O)(=O)N2CCCC(C(=O)Nc3ccccc3Cl)C2)CC1` (stereo not drawn), the inhibition was 1.17%.
`CCN(CC)c1nc2ccccc2nc1C(=O)Nc1ccc(N2CCOCC2)cc1` showed an inhibition of -6.91%.
`O=C(Cn1cccc1C(=O)c1ccccc1)NC1CCN(Cc2ccccc2)CC1` showed an inhibition of -2.81%.
`O=c1c2ccccc2ncn1Cc1noc(-c2ccccc2F)n1` showed an inhibition of -0.0976%.
`CC(C)OC(=O)c1cc2c(ccn2-c2ccc(F)cc2)n1Cc1ccccn1` gave an inhibition of 9.79%.
With `Cc1nc(SCC#N)c2oc3ccccc3c2n1` the inhibition was 60.3% (active).
With `O=S(=O)(Nc1ccc(Cc2ccncc2)cc1)c1ccc2c(c1)OCCO2` the inhibition was 3.72%.
Work on `C[C@@H]1O[C@@H](OC2[C@H](Oc3cc(O)c4c(c3)OC(c3ccc(O)cc3)CC4=O)O[C@H](CO)[C@@H](O)[C@@H]2O)[C@H](O)[C@H](O)[C@H]1O` (stereo partly drawn) yielded an inhibition of 0.6%.
With `O=C(Nc1cc(-c2ccccc2)nn1C1CCS(=O)(=O)C1)c1ccccc1F` (stereo not drawn) the inhibition was -23.8%.
Work on `O=C(Nc1ccccc1-c1nc2ccccc2[nH]1)c1cc(S(=O)(=O)N2CCOCC2)c(Cl)cc1Cl` yielded an inhibition of -21.9%.
`Cn1cnnc1SCC(=O)Nc1ccc(N2CCOCC2)c(Cl)c1` showed an inhibition of -11.6%.
`COc1cc(OC)cc(C(=O)Nc2ccc(S(=O)(=O)Nc3cc(C)on3)cc2)c1` gave an inhibition of 3.28%.
For `O=C1NC2(CCN(C(=O)Cc3ccccc3)CC2)Nc2cc(Cl)ccc21`, the inhibition was -2.47%.
For `O=S(=O)(Nc1cccc(O)c1)c1ccc2oc3ccc(S(=O)(=O)Nc4cccc(O)c4)cc3c2c1`, the inhibition was 39.1% (active).
With `Cc1cc2nc(N3CCOCC3)n(CC(=O)Nc3ccccc3F)c(=O)c2n1C` the inhibition was 36% (active).
Compound `CC(C)C(=O)Nc1nc2cc(NS(=O)(=O)c3ccccc3)ccc2s1` has an inhibition of 4.36%.
Compound `CC(=O)CCCSc1ncnc2c1sc1nc(N3CCOCC3)c3c(c12)CC(C)(C)OC3` has an inhibition of 16.1%.
For `Cc1ccccc1CNC(=O)Cn1c(=O)ccn(Cc2ccc(F)cc2)c1=O`, the inhibition was 42.9% (active).
For `O=S(=O)(c1ccc(S(=O)(=O)N2CCN3CCCC3C2)cc1)N1CCOCC1` (stereo not drawn), the inhibition was -8.52%.
Work on `COc1ccc(OCC(=O)Nc2noc(-c3ccccc3)n2)cc1` yielded an inhibition of 23.8%.
In the case of `CC(=O)O[C@H]1CC[C@]2(C)[C@H]3Cc4c(cc(-c5cccnc5)oc4=O)O[C@]3(C)CC[C@H]2C1(C)C`, the inhibition was 1.11%.
Work on `COc1ccc(CCNC(=O)c2ccc3ccccc3c2)cc1OC` yielded an inhibition of -2.29%.
With `c1cncc(-c2nnc3n2C2(CCCCC2)Cc2ccccc2-3)c1` the inhibition was -1.82%.
`COc1cccc(N2CCCN(C(=O)c3ccc4nc(C)[nH]c4c3)CC2)c1` was tested, and the inhibition was -10.9%.
`Cc1ccc(Nc2nc(C(=O)NCCN3CCCCC3C)cc3occc23)cc1Cl` (stereo not drawn) showed an inhibition of -11.2%.
For `Cc1ccc2occ(CC(=O)Nc3sc4c(c3C(=O)NCc3cccnc3)CCCC4)c2c1`, the inhibition was 33.6% (active).
Work on `O=C(CNC(c1ccccc1)c1ccccc1)Nc1ccc(F)cc1` yielded an inhibition of 3.76%.
`O=C(NCc1cccnc1)[C@@H]1CC[C@@H]2[C@@H](CCN2c2ncc(F)cn2)O1` gave an inhibition of -63.6%.
`Cc1nc2c(c(C)c1CCC(=O)Nc1ccccc1F)c(=O)n(C)c(=O)n2C` gave an inhibition of -0.603%.
For `CCOC(=O)c1cnn(-c2ncc(C(=O)OC)c(C(F)(F)F)n2)c1C(F)(F)F`, the inhibition was 3.18%.
Compound `CCOCCCNc1ncnc2c1sc1nc(N3CCOCC3)c3c(c12)CC(C)(C)OC3` has an inhibition of -1.37%.
With `COc1ccc(-c2ccc(CCC(=O)NCc3ccccc3)o2)cc1` the inhibition was 34.6% (active).
For `O=C(Nc1ccc(Cl)c(S(=O)(=O)N2CCOCC2)c1)c1cc(-c2ccccc2Cl)nc2ccccc12`, the inhibition was -12.8%.
`Cc1nn(-c2ccccc2)c2[nH]c(=O)c(C#N)c(-c3ccco3)c12` was tested, and the inhibition was -26.6%.
Work on `Cc1ccccc1CNC(=O)C1CCN(c2cnc3nccnc3c2)CC1` yielded an inhibition of -13%.
`CCc1cc(=O)n(CC(=O)NC2CCCC2)c(N2CCOCC2)n1` was tested, and the inhibition was 0.695%.
Compound `N#Cc1ccc(Oc2ncnc3ccccc23)cc1` has an inhibition of 4.86%.
In the case of `Cn1c(=O)n(CCCO)c(=O)c2c1nc1n2CCCN1c1ccccc1`, the inhibition was 9.32%.
`NC(=O)c1ccccc1NC(=O)C1CN(c2nc3c(F)cccc3s2)C1` was tested, and the inhibition was 31% (active).
`O=C(COc1cccc2ccc(N3CCC(Cc4ccccc4)CC3)nc12)Nc1cccc(F)c1` was tested, and the inhibition was 46.2% (active).
`O=C(NCC1CC1)c1ccc2c(c1)nc1n2CCN(Cc2ccccn2)C1=O` gave an inhibition of -18.5%.
`CN1Cc2c(C(=O)NCC3CCCO3)ncn2-c2ccccc2S1(=O)=O` (stereo not drawn) showed an inhibition of -13.6%.
Work on `O=C(NCCc1ccccc1)N1CC[C@@H]2CN(Cc3cccnc3)S(=O)(=O)[C@@H]2CC1` yielded an inhibition of -8.52%.
`Cc1sc(NC(=O)CS(=O)(=O)c2ccc(F)cc2)c(C(N)=O)c1C` showed an inhibition of -84%.
Compound `COc1ccc(OC)c(NC(=O)C(Cc2c[nH]c3ccccc23)N2CCS(=O)(=O)CC2)c1` (stereo not drawn) has an inhibition of 3.96%.
In the case of `O=C(COc1cccc2ccc(N3CCC(Cc4ccccc4)CC3)nc12)NCc1ccc(F)cc1`, the inhibition was 35.1% (active).
`CC(C)NC(=O)[C@H](C)NC(=O)N1CCn2c1nc1ccccc12` was tested, and the inhibition was -12.1%.

Reference: PubChem BioAssay AID1645855 (Buhrlage Lab, Dana-Farber Cancer Institute and Novartis …, 2021)
